From PubChem BioAssay (NCI)
This is part of a sample that, as a whole, favours compounds with a hit. Of some 83,000 tested, about 20% had one in any assay.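 Assay: single dose, 48 h. Readout: percent growth (0 = no net growth; negative = cell death). Active: <10.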 The source made the active and inactive calls.

Legend:
Test in all cases: NCI-60 one-dose screen, 48 h (100 = growth as untreated, 0 = no growth, -100 = all killed)
NCI-H226 lung = settings: 10 µM
NCI-H322M lung = settings: 10 µM
HOP-62 NSCLC = settings: 10 µM
NCI-H460 lung = settings: 10 µM
NCI-H522 lung = settings: 10 µM
A549/ATCC NSCLC = settings: 10 µM
COLO 205 colon = settings: 10 µM
DU-145 prostate = settings: 10 µM
SF-268 CNS = settings: 10 µM
SF-295 CNS = settings: 10 µM
SF-539 CNS = settings: 10 µM
M14 melanoma = settings: 10 µM
HCT-15 colon = settings: 10 µM
HT29 colon = settings: 10 µM
SNB-75 CNS = settings: 10 µM
SNB-19 CNS = settings: 10 µM
PC-3 prostate = settings: 10 µM
SK-MEL-5 melanoma = settings: 10 µM
UACC-62 melanoma = settings: 10 µM
HL-60(TB) leukemia = settings: 10 µM unless noted

Measured: growth

CC(C)C[C@H](NC(=O)CNC(=O)C[C@H]1O[C@@H]2OC3(C)CC[C@H]4[C@H](C)CC[C@@H]([C@H]1C)[C@@]24OO3)B(O)O
active: NCI-H226 lung -22.4% | HOP-62 NSCLC -17% | NCI-H522 lung -73.8% | SF-295 CNS -63.6% | SF-539 CNS -93.3% | M14 melanoma -43.8% | HT29 colon -56% | SNB-75 CNS -15.7% | PC-3 prostate 4.1% | SK-MEL-5 melanoma -90.2% | UACC-62 melanoma -86.6%
inactive: NCI-H322M lung 51.6% | NCI-H460 lung 13.6% | A549/ATCC NSCLC 32.7% | COLO 205 colon 17.8% | DU-145 prostate 42.3% | SF-268 CNS 17.4% | HCT-15 colon 22.7% | SNB-19 CNS 27.4%

CC12OOC(C)(OO1)C2CCC(=O)NCCCNc1ccnc2cc(Cl)ccc12 (stereo unspecified)
active: NCI-H522 lung -77.8% | COLO 205 colon -62.6% | DU-145 prostate -74.4% | HCT-15 colon -45.1%
inactive: NCI-H226 lung 94% | NCI-H322M lung 97.1% | HOP-62 NSCLC 95.1% | NCI-H460 lung 88.6% | A549/ATCC NSCLC 87.8% | SF-268 CNS 101% | SF-295 CNS 102% | SF-539 CNS 52.9% | M14 melanoma 86% | HT29 colon 35% | SNB-75 CNS 103% | SNB-19 CNS 94.1% | PC-3 prostate 84.1% | SK-MEL-5 melanoma 86.4% | UACC-62 melanoma 87.2% | HL-60(TB) leukemia 96.6%

CC[C@]12C=CCN3CC[C@@]4(c5ccc(OC)cc5N(C)[C@H]4[C@@](O)(C(=O)OC)[C@@H]1OC(=O)CCCC[P+](c1ccc(C)cc1)(c1ccc(C)cc1)c1ccc(C)cc1)[C@@H]32
active: NCI-H226 lung -78.6% | NCI-H322M lung -97.6% | HOP-62 NSCLC -84% | NCI-H460 lung -86.6% | NCI-H522 lung -82.7% | A549/ATCC NSCLC -92.2% | COLO 205 colon -64.1% | DU-145 prostate -84.5% | SF-268 CNS -61.1% | SF-295 CNS -91.8% | SF-539 CNS -98.7% | M14 melanoma -88.3% | HCT-15 colon -90.1% | HT29 colon -81.8% | SNB-75 CNS -87.6% | SNB-19 CNS -96.5% | PC-3 prostate -73.2% | SK-MEL-5 melanoma -98.5% | UACC-62 melanoma -97.4% | HL-60(TB) leukemia -42.2%

COc1cc(OC)c(S(=O)(=O)N(CCCl)CCCl)cc1C(=O)/C=C/c1ccc(C)cc1
inactive: NCI-H226 lung 81.5% | NCI-H322M lung 89.1% | HOP-62 NSCLC 70.8% | NCI-H460 lung 31.9% | NCI-H522 lung 82.6% | A549/ATCC NSCLC 79.2% | COLO 205 colon 117% | DU-145 prostate 88.3% | SF-268 CNS 67.2% | SF-295 CNS 66.7% | SF-539 CNS 56.9% | M14 melanoma 86.4% | HCT-15 colon 81.8% | HT29 colon 80.7% | SNB-75 CNS 90.1% | SNB-19 CNS 29.8% | PC-3 prostate 67.6% | SK-MEL-5 melanoma 97.5% | UACC-62 melanoma 74.3% | HL-60(TB) leukemia 65.6%

O=C(/C=C/c1ccccc1)c1nc2ccccc2n1Cc1ccc(Br)cc1
active: NCI-H226 lung -71% | NCI-H322M lung -6.79% | HOP-62 NSCLC -68% | NCI-H460 lung -47% | NCI-H522 lung -73.8% | A549/ATCC NSCLC -3% | COLO 205 colon -74.7% | DU-145 prostate -48.3% | SF-268 CNS 3.91% | SF-295 CNS -71.9% | SF-539 CNS -93.4% | M14 melanoma -51.8% | HCT-15 colon -70.3% | HT29 colon -60.3% | SNB-19 CNS -90.1% | PC-3 prostate -31% | SK-MEL-5 melanoma -57% | UACC-62 melanoma -94.2% | HL-60(TB) leukemia -14.4%
inactive: SNB-75 CNS 16.2%

CC1=C(C=O)C2=C(C)C3(CC3)[C@@](C)(O)C(=O)C2=C1
active: NCI-H460 lung 2.24% | NCI-H522 lung -76.5% | DU-145 prostate 8.41% | SF-539 CNS -47.8% | HCT-15 colon -29.3% | SK-MEL-5 melanoma -91.5%
inactive: NCI-H226 lung 45.9% | NCI-H322M lung 67.2% | HOP-62 NSCLC 37.5% | A549/ATCC NSCLC 17.8% | COLO 205 colon 30.4% | SF-268 CNS 36.2% | SF-295 CNS 70.5% | M14 melanoma 13.6% | HT29 colon 15.8% | SNB-75 CNS 16.5% | SNB-19 CNS 54.5% | PC-3 prostate 26.1% | UACC-62 melanoma 49.3%

COC(=O)C[C@](O)(CCCC(C)C)C(=O)O[C@H]1C(OC)=C[C@@]23CCCN2CCc2cc4c(cc2[C@@H]13)OCO4
active: NCI-H226 lung -12.3% | NCI-H460 lung -28.6% | NCI-H522 lung -59.4% | A549/ATCC NSCLC -7.85% | COLO 205 colon -2.77% | DU-145 prostate -3.16% | SF-268 CNS 3.83% | SF-295 CNS -8.14% | SF-539 CNS -47.7% | M14 melanoma -46.4% | HCT-15 colon -21.1% | HT29 colon -22.7% | SNB-75 CNS -46.7% | SNB-19 CNS -27.7% | PC-3 prostate 1.16% | SK-MEL-5 melanoma -39% | UACC-62 melanoma 0.442%
inactive: NCI-H322M lung 25.4% | HOP-62 NSCLC 21.3%

O=C(/C=C/c1ccccc1)c1nc2ccccc2n1Cc1ccc(F)cc1
active: NCI-H226 lung -48.5% | HOP-62 NSCLC -26% | NCI-H460 lung -28.9% | NCI-H522 lung -33% | COLO 205 colon -43.4% | DU-145 prostate 2.92% | SF-295 CNS -11% | SF-539 CNS -89.1% | M14 melanoma -20.8% | HCT-15 colon -70.1% | HT29 colon -49.5% | SNB-75 CNS 3.39% | SNB-19 CNS -47.9% | PC-3 prostate -33.5% | UACC-62 melanoma -39% | HL-60(TB) leukemia -25.3%
inactive: NCI-H322M lung 37% | A549/ATCC NSCLC 24.8% | SF-268 CNS 10.8% | SK-MEL-5 melanoma 11%

O=C(NCCCCC(c1ccc(F)cc1)c1ccc(F)cc1)Nc1ccc([N+](=O)[O-])c(C(F)(F)F)c1
active: NCI-H226 lung 0.603% | NCI-H322M lung 6.54% | HOP-62 NSCLC -29% | NCI-H460 lung 7.56% | NCI-H522 lung -16.9% | A549/ATCC NSCLC 6% | COLO 205 colon -100% | SF-295 CNS -4.61% | SF-539 CNS -28.2% | M14 melanoma -23.1% | HCT-15 colon 0.604% | HT29 colon -11% | SNB-75 CNS -9.8% | PC-3 prostate -4.82% | SK-MEL-5 melanoma -100% | UACC-62 melanoma -14.9%
inactive: DU-145 prostate 20.9% | SF-268 CNS 18.5% | SNB-19 CNS 17.1%

CC1CCc2c(sc3nc(SCC(=O)c4cccc([N+](=O)[O-])c4)n(-c4ccccc4)c(=O)c23)C1 (stereo unspecified)
inactive: HL-60(TB) leukemia 87.1%

COC[C@@H](CC(C)C)N=C1NC(=O)/C(=C/c2ccc3ncoc3c2)N1
active: HL-60(TB) leukemia 1.03%

Cn1cc(-c2cc(N)n3nc(-c4c[nH]c5ccccc45)cc3n2)c2cccnc21
active: HL-60(TB) leukemia -70.9%

COc1ccc2[nH]c(O)c(N=NC(=O)Cn3c(-c4ccccc4)nc4cc(C)ccc43)c2c1
active: HL-60(TB) leukemia -50.8%

C=CC(=O)Nc1ccc(C)c(Oc2ccc(Cl)cc2)c1
inactive: HL-60(TB) leukemia 54%

O=C(N=Nc1c(O)[nH]c2ccc(Cl)cc12)c1ccc2nc(-c3ccccc3)[nH]c2c1
inactive: HL-60(TB) leukemia 72.5%

Cn1cc(-c2cc(N)n3nc(-c4c[nH]c5ccc(Cl)cc45)cc3n2)c2cccnc21
active: HL-60(TB) leukemia -59.8%

O=C(COc1ccc(/C=C2/C(=O)Nc3ccc(Cl)cc32)cc1)Nc1ccc(Br)cc1
inactive: HL-60(TB) leukemia 10.3%

O=C(CNc1nc(-c2ccccc2)cs1)Nc1ccc(Cl)cc1[N+](=O)[O-]
active: HL-60(TB) leukemia -15.1%

CCCSc1nc(Nc2ccc(S(N)(=O)=O)cc2)c(C#N)c(-c2cc(OC)c(OC)c(OC)c2)n1
active: HL-60(TB) leukemia -40.3%

COc1ccc2[nH]c(=O)c(CSc3ccccc3Nc3nccc(-c4ccc5c(c4)OCO5)n3)cc2c1
inactive: HL-60(TB) leukemia 74%

CCOC(=O)/C=C/c1cccc2c1C(=O)NC(C)(c1cc3cc(Cl)ccc3oc1=O)N2 (stereo unspecified)
active: HL-60(TB) leukemia 2.37%

O=C(NN1C(=O)/C(=C/C=C/c2ccc([N+](=O)[O-])o2)SC1=S)c1ccccc1O
active: HL-60(TB) leukemia -0.846%

O=C(O)CCN1C(=O)/C(=C/C=C/c2ccc([N+](=O)[O-])o2)SC1=S
active: HL-60(TB) leukemia -11%

O=C(N=Nc1c(O)[nH]c2ccc(Br)cc12)c1ccc2nc(-c3ccc(Cl)cc3)[nH]c2c1
inactive: HL-60(TB) leukemia 20.9%

O=C(N/N=C/c1ccc(-c2ccc(O)cc2)o1)c1[nH]c2ccc(Br)cc2c1-c1ccccc1
active: HL-60(TB) leukemia -20.6%

N#Cc1c(-c2cccc3ccccc23)cc(-c2cccc(OCC(=O)O)c2)[nH]c1=O
inactive: HL-60(TB) leukemia 82.2%

COc1cc(CNC(=O)C[C@H](C)CCC=C(C)C)ccc1OCc1cn(-c2ccc(Br)cc2)nn1
inactive: HL-60(TB) leukemia 88.4%

COc1ccc(N=Nc2c(N)nn3c(N)c(C#N)c(-c4ccc(C)cc4)nc23)cc1
inactive: HL-60(TB) leukemia 52.1%

O=C(Nc1ccc(-c2ccc3c(c2)NC(=O)/C3=C\c2ccc[nH]2)cc1)Nc1ccc(Cl)c(Cl)c1
inactive: HL-60(TB) leukemia 51.8%

CCCCn1c(O)c(N=Nc2nc(-c3cc4ccccc4oc3=O)cs2)c2cc(Br)ccc21
inactive: HL-60(TB) leukemia 101%

CN(C)c1ccc(/C=C/c2n(Cc3ccc4ccccc4c3)c3ccccc3[n+]2Cc2ccc3ccccc3c2)cc1
active: HL-60(TB) leukemia -47.1%

COc1cc2cc(C(=O)N3C[C@@H](CCl)c4c3cc(OC(=O)N(C)CCSSCCN3CCOCC3)c3ccccc43)[nH]c2c(OC)c1OC
active: HL-60(TB) leukemia -39.6%

O=C1c2cccc3c(N4CCN(c5ccccc5)CC4)ccc(c23)C(=O)N1c1cccc(-c2nn(-c3ccccc3)cc2-c2nc3ccccc3s2)c1
inactive: HL-60(TB) leukemia 98.5%

O=C(c1ccccc1)C(c1c[nH]c2ccccc12)c1c[nH]c2ccccc12
inactive: HL-60(TB) leukemia 53.8%

COc1ccc([C@H]2C(C(=O)c3ccc(Cl)cc3)C3(N[C@@H]2c2ccccc2)C(=O)Nc2ccccc23)cc1 (stereo partly specified)
inactive: HL-60(TB) leukemia 29.2%

CN1CCN(C(=O)Oc2cc3c(c4ccccc24)[C@H](CCl)CN3C(=O)c2cc3cc(OCCCN4CCC4)ccc3[nH]2)[C@@H]2CSSC[C@H]21
active: HL-60(TB) leukemia -25.8%

COc1c(B(O)O)cc(F)cc1-c1nc2c(F)cc3[nH]ncc3c2c2c1CCCC2
active: HL-60(TB) leukemia 1.83%

Cc1ccc(F)cc1N/C=c1\s/c(=C(\C#N)C(=O)Nc2ccccc2)n(-c2ccccc2)c1=O
inactive: HL-60(TB) leukemia 111%

O=C1CCC(N2Cc3c(NCc4ccc(-c5ccccc5)cc4)cccc3C2=O)C(=O)N1 (stereo unspecified)
inactive: HL-60(TB) leukemia 10.7%
